# Measurements as given in PubChem BioAssay (NCI).
# About 83,000 compounds went through this panel and 20% of them were active in at least one assay; those are over-represented in the sample as a whole.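 Cell lines were cultured in 96-well plates, exposed to a single compound concentration, and assessed for percent growth 48 hours later.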 Unmarked numbers belong to inactive results. Active and inactive are the calls of the source. Rule for the calls: active = growth percent below 10; inactive = the rest.
# Tested on: NCI/ADR-RES ovarian
# Assay: NCI-60 one-dose screen, 48 h (100 = growth as untreated, 0 = no growth, -100 = all killed)
# Conditions: 10 µM unless noted
row,Structure (SMILES),growth
1,COc1ccc2[nH]cc(-c3csc4nc(-c5ccccc5)cn34)c2c1,5.97% (active)
2,COc1cc(Cn2cc3c(c2)-c2onc(CN4CCCC4)c2CC3)cc(OC)c1OC,94.9%
3,COC(=O)/C=C/c1c(C2(C)NC(=O)c3ccccc3N2)c(=O)oc2ccc(Cl)cc12 (centres undefined),98.3%
4,Cc1ccc2c(c1)Oc1nc(N)c(C#N)c(N)c1C2Sc1ccc(F)cc1 (centres undefined),-89.4% (active)
5,COc1ccc(Cn2cc3c(c2-c2cc(OC)c(OC)c(OC)c2)CCc2c(CN4CCCC4)noc2-3)cc1,9.19% (active)
6,COc1ccc(Cn2cc3c(c2-c2cc(OC)c(OC)c(OC)c2)CCc2c(CN4CCOCC4)noc2-3)cc1,8.51% (active)
7,CCNC(=O)N1CCc2cc(OC)c(OCCc3ccc(OC)cc3)cc2C1c1ccc([N+](=O)[O-])cc1C (centres undefined),12.2%
8,COc1ccc([C@@H]2[C@@H](O)C(=O)N2c2cc(OC)c(OC)c(OC)c2)cc1F,-6.67% (active)
9,Cc1ccc(-c2nnc(SCc3ccc(O)c4ncccc34)n2-c2ccccc2)cc1,2.09% (active)
10,COc1cc2oc(-c3cccc(C(=O)N[C@@H](CC(C)C)C(=O)OC(C)(C)C)c3)cc(=O)c2c(OC)c1OC,49%
11,Cc1ccc(S(=O)(=O)N(CC[C@@H]2C[C@H]2c2cc3ccccc3o2)S(=O)(=O)c2ccc(C)cc2)cc1,94%
12,Brc1ccccc1/C=N/Nc1nc(N/N=C/c2ccccc2Br)nc(N2CCOCC2)n1,91.5%
13,CC1=NC2=NC(=O)/C(=C3/N=C(C)C=C(c4ccccc4)N3N)NN2C(c2ccccc2)=C1,108%
14,CN(C)CCN(C)c1ccc2ncc(C#Cc3cncc(C(=O)Nc4ccc(CN5CCN(C)CC5)c(C(F)(F)F)c4)c3)n2n1,37.1%
15,NC(N)=Nc1ccc(Oc2cccc(Nc3ccc(Br)c(C(F)(F)F)c3)c2)cn1,55.7%
16,COc1cc(Cn2cc3c(c2)-c2onc(CN4CCOCC4)c2CC3)cc(OC)c1OC,100%
17,Cc1cc(-c2ccc(Cl)cc2)n(Cc2nnc(SCC(=O)Nc3ccc(S(N)(=O)=O)cc3)n2-c2ccc([N+](=O)[O-])cc2)n1,84.3%

row,Structure (SMILES),growth
1,COc1ccc(C(=O)CSc2nc3c(c(Nc4ccc(S(N)(=O)=O)cc4)n2)CCCC3)cc1,103%
2,CCn1c(SCC(=O)Nc2cccc(C(=O)/C=C/c3cc(OC)c(OC)c(OC)c3)c2)nc2ccccc2c1=O,14.1%
3,Nc1ncc(-c2ccc(NS(=O)(=O)c3ccc(Cl)c(Cl)c3)cc2)[nH]1,98.3%
4,Cc1nn(-c2ccccc2)c2ncnc(N/N=C/c3ccccc3O)c12,3.15% (active)
5,COc1cc(-c2nnc(SCc3ccc(O)c4ncccc34)n2-c2ccccc2)cc(OC)c1OC,0.665% (active)
6,Oc1ccc(CSc2nnc(-c3ccc(Cl)cc3)n2-c2ccccc2)c2cccnc12,4.53% (active)
7,CCc1ccc(SC2c3ccc(N(CC)CC)cc3Oc3nc(N)c(C#N)c(N)c32)cc1 (centres undefined),5.13% (active)
8,CS(=O)(=O)Nc1cc(-c2ccc3ncc(C#N)c(NCc4ccccc4O)c3c2)cnc1Cl,42.4%
9,NS(=O)(=O)c1ccc(Nc2cc(-c3ccccc3)nc(SCC(=O)c3ccccc3)n2)cc1,101%
10,c1ccc(C(c2nc3ncncc3[nH]2)N2CSc3nc4ccccc4n3C2)cc1 (centres undefined),104%
11,COCCNc1ccc2ncc(C#Cc3cncc(C(=O)Nc4ccc(CN5CCN(C)CC5)c(C(F)(F)F)c4)c3)n2n1,43.9%
12,O=c1c2ccccc2nc(COc2ccccc2)n1NS(=O)(=O)c1ccc(Cl)cc1,73%
13,NC(N)=Nc1ccc(Oc2cccc(Nc3ccc(Cl)c(C(F)(F)F)c3)c2)cn1,53.6%
14,O=C1CC(=O)N2CSCN(C(c3ccccc3)c3nc4ncncc4[nH]3)C2=N1 (centres undefined),99.3%
15,COc1cc(/C=N/NC(=O)c2cn(C3CC3)c3c(OC)c(N4CC5CCCNC5C4)c(F)cc3c2=O)ccc1O (centres undefined),98.5%
16,C[C@H](CCC(=O)NCc1ccc(C(=O)Nc2ccccc2N)cc1)[C@H]1CC[C@H]2[C@@H]3[C@@H](O)C[C@@H]4C[C@H](O)CC[C@]4(C)[C@H]3CC[C@]12C,99.4%
17,N#Cc1cn(Cc2ccc(Cl)cc2Cl)c(C(=O)c2ccc(Br)cc2)c1N,88.8%
